# A selection: hits, their analogues and other compounds. The true share with any hit is near 11%.
# Pf growth 48h: Primary qHTS for delayed death inhibitors of the malarial parasite plastid, 48 hour incubation. Potency, µM (highest dose often 28.7 µM), for inactives: at the top dose activity change, negative = inhibition, actives largely listed as inhibitors. P. falciparum luciferase growth in erythrocytes, 48 h. AID 504832, 2011. actives 5.9% (n = 310,000)
#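 Cell-based growth assay: transgenic P. falciparum expressing firefly luciferase, cultured in red cells within RPMI 1640 containing 0.5% w/v Albumax, 24 mM bicarbonate and gentamycin. A drop in luciferase activity indicates inhibition.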
# Pf growth 96h: Primary qHTS for delayed death inhibitors of the malarial parasite plastid, 96 hour incubation | P. falciparum luciferase reporter growth, 96 h | Potency, µM (top dose mostly 28.7 µM), inactives show at the highest dose activity change, negative = inhibition, hits mostly inhibitors | actives 6.9% (n = 320,000)
#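 Readout is luminescence from an integrated firefly luciferase in P. falciparum. Red cells, 2% hematocrit and 0.05% parasitemia final, were cultured with compound through two parasite generations (96 hours) at 37 C, 5% CO2.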
# HCV inhibitor: qHTS Assay for Inhibitors of Hepatitis C Virus (HCV); Potency, µM (titrated, usually from 41.8 µM), for the others: top-dose activity change, negative = inhibition, usual class: inhibitors; actives 3.4% (n = 340,000); Huh7.5.1 HCVcc-Cre infection, luciferase reporter, 44 h
#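 HCVcc-Cre virus at an moi near 0.5 was added right after compound to cells cultured 4 h from seeding (1,000 cells/well). Luciferase activity was determined 44 h later, 15 min after substrate addition at RT.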
# AMA1 RON2 block: qHTS for Inhibitors of AMA1-RON; Towards Development of Antimalarial Drug Lead: Primary Screen; Plasmodium falciparum AMA1 (3D7) - RON2 peptide interaction; AlphaScreen AMA1-biotinylated RON2 peptide binding; Potency, µM (top dose mostly 58.2 µM), for the others: at the highest dose activity change, negative = inhibition, usual class: inhibitors; actives 0.2% (n = 360,000);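 also: 0% = vehicle wells and -100% = peptide control; nearly all actives have a fitted effect of over 45% in size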
#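 AMA1 (3D7) with his tag at 25 nM final met compounds first, then biotinylated RON2 peptide at 25 nM; detection used donor plus acceptor beads, 10 µg/mL apiece, read by AlphaScreen after 30 min at room temperature.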
# Numbers without * were called inactive; ? = inconclusive; / = no result shown; [ ] = dose if it differs, or a comment. Calls follow the shape of the dose curve; as a rule, active = well fitted curve in the direction sought with a large enough effect; inconclusive = small, poorly fitted or top-dose-only effect, or another doubt; inactive = no such curve, though single readings can be large; an effect the other way counts as inactive or inconclusive. Unless noted, % is scaled to controls: 0 for no effect and ±100 for the full control effect; potency is read from the fitted curve at half-maximal effect.
SMILES,Pf growth 48h,Pf growth 96h,HCV inhibitor,AMA1 RON2 block
COc1ccc(C(=O)/C(=C\c2ccco2)N2C=CC=CC2=C(C#N)C#N)cc1,?,?,11.2µM*,-4.6%
CN(c1cccc(NC(=O)CN(c2ccc(C34CC5CC(CC(C5)C3)C4)cc2)S(C)(=O)=O)c1)S(C)(=O)=O,?,16.5µM*,?,-11.6%
Cc1ccc(-c2cc(C(=O)NCc3ccccn3)c3ccccc3n2)cc1C,8.28µM*,-7.6%,?,114.0%
O=C(CCN1CCC2CCC(C2)C1)c1ccccc1 (stereo unspecified),/,/,16.1%,13.8%
O=C1CN(Cc2ccccc2)C(=NCc2ccco2)S1,1.85µM*,-3.8%,6.6%,-7.4%
NC(=O)c1cc(S(=O)(=O)N2CCc3ccccc3C2)cs1,-6.2%[0.00184 µM],44.5%,12.2%,-3.6%
Cc1c(N=Cc2c(O)n(CCc3ccc(F)cc3)c(=O)[nH]c2=O)c(=O)n(-c2ccccc2)n1C,-8.5%,10.4µM*,10.9%,3.1%
O=C(CSc1nncs1)N1c2ccccc2Sc2ccccc21,13.1µM*,/,-16.9%,0.2%
CC(Oc1ccccc1C(N)=O)C(=O)Nc1ccc(S(=O)(=O)N2CCCC2)cc1 (stereo unspecified),?,?,?,8.8%
Nc1c(C(=O)NCc2ccco2)sc2nc(N3CCOCC3)c3c(c12)CCCC3,9.28µM*,?,?,-7.9%
O=C(O)c1cccnc1SCc1ccccc1,8.4%,-4.4%,7.0%,-9.2%
CC(=O)c1c(C)[nH]c(C(=O)NCc2cccc(Cl)c2)c1C,-4.5%,3.9%,11.2µM*,-5.8%
O=[N+]([O-])c1cccc(-c2ccc(CN3CCCCC3)o2)c1,5.7%,4.7%,-6.5%,-6.8%
COc1cc(/C=C2\SC(=S)N(NS(=O)(=O)c3ccc(C)cc3)C2=O)cc(OC)c1OC,4.65µM*,?,-0.4%,12.3%
COc1ccc(Cl)cc1NC(=O)NCC1CCN(Cc2cc(C)ccc2C)CC1,1.1%[0.00184 µM],?,?,-1.9%
CCCC/C=C/C(NC(=O)CCc1ccccc1)c1ccccc1 (stereo unspecified),?,8.28µM*,-0.9%[8.37 µM],22.5%
O=C(CCNS(=O)(=O)c1ccccc1F)N1CCN(C/C=C/c2ccccc2)CC1,-5.7%,?,?,7.2%
COc1ccc(OCC(=O)N2CCCC(Nc3ccc(C)c(C)c3)C2)cc1 (stereo unspecified),/,/,/,5.2%
COCCCn1c(C)cc(C(=O)COC(=O)C23CC4CC(CC(O)(C4)C2)C3)c1C,92.9%,83.3%,?,-22.6%
CC(C)OCCCNC(=O)C1CCN(S(=O)(=O)N2CCCC2)CC1,-4.8%,?,1.9%,-4.2%
O=c1[nH]c(CN2CCN(C/C=C/c3ccccc3)CC2)nc2cc(Cl)ccc12,?,-5.0%,14.1µM*,22.7%
OC1CCN(c2cc(-c3ccccc3)nc3cc(-c4ccc(F)cc4)nn23)CC1,?,20.3%,-29.5%,3.8%
O=C1CSC(=S)N1c1cccc(F)c1,27.1%,10.4µM*,-15.5%,-17.7%
COc1ccc(CCn2c(C)cc(C(=O)CSc3nnc(N)s3)c2C)cc1,?,9.28µM*,-26.7%,3.7%
O=C(/C=C/c1ccccc1)Oc1cccc2cccnc12,4.65µM*,3.7µM*,-29.7%,84.0%
SMILES,Pf growth 48h,Pf growth 96h,HCV inhibitor,AMA1 RON2 block
Cc1ncc(CO)c(/C=N/NC(=O)c2ccoc2C)c1O,?,-5.7%,?,79.1%
O=C1C(O)=CC(=C(c2ccccc2)c2ccccc2)c2ccccc21,/,/,?,10µM*
CCc1nc2ccc(C(=O)Nc3cccc(OC)c3)cn2c1N(CC)CCN(C)C,/,/,/,-0.1%
CCOC(=O)c1nnn(-c2nonc2N)c1CN1CCc2ccccc2C1,-17.5%,/,-3.0%,9.0%
CCOC(=O)C1=C[C@@H](C2CCCCC2)N(S(=O)(=O)c2ccc([N+](=O)[O-])cc2)[C@H]1c1ccccc1,/,/,/,-26.5%
O=C(/C=C/c1ccc(Cl)cc1Cl)NCc1ccncc1,?,11.7µM*,-22.6%,11.8%
C=CCN1CCN(C(CCC)c2nnnn2Cc2ccco2)CC1 (stereo unspecified),9.3%,?,24.0%,16.3%
COc1cccc(CNCCc2cccc(F)c2)c1OC,-16.7%,4.15µM*,6.7%,-16.9%
COc1ccc(N2C(=O)CSC23C(=O)N2CCCc4cccc3c42)cc1 (stereo unspecified),-23.8%,-9.4%[5.75 µM],-10.2%,-6.5%
O=c1c2c(-c3ccccc3)csc2ncn1/N=C/c1cccc([N+](=O)[O-])c1O,-5.2%,94.2%,-13.6%,20µM*
COc1ccc(-c2nc(C#N)c(N3CCCCCC3)o2)cc1OC,-16.5%,/,10µM*,0.1%
O=C(/C=C\c1ccccc1)Oc1cccc2cccnc12,?,5.86µM*,?,126.1%
CC(C)n1c(NCc2nc3ccccc3n2C)nc2ccccc21,?,/,8.1%,32.3%
COCCCNC(=O)c1ccc(-n2nc(C(F)(F)F)cc2-c2cccs2)cc1,11.7µM*,/,7.1%,0.2%
Cc1ccc(C(=O)N2N=C(c3ccc(Br)cc3)CC2c2ccccc2O)cc1 (stereo unspecified),?,10.4µM*,?,-6.7%
COc1cc(OC)c(-c2nnc3n(CCc4ccccc4)c(=O)c4ccccc4n23)cc1OC,?,?,-9.8%,/
O=C(CSc1nc2c(c(=O)n1-c1ccc(Br)cc1)SCC2)Nc1nccs1,?,-18.1%,-6.4%,-6.0%
Cc1ccc(/C=N/c2sc3c(c2C#N)CCCCC3)o1,21.8%,103.7%,-21.8%,-5.3%
COc1ccc(S(=O)(=O)N2CCC(C(=O)NCCC(=O)NCc3ccccc3OC)CC2)cc1,11.7%,?,21.2%,8.1%
CN1CCN(C2CCCCCC2)CC1,0.0%,1.5%,6.8%,-8.3%

# High-throughput results: PubChem BioAssay, National Center for Advancing Translational Sciences (NCATS)
